# Screening data (PubChem BioAssay)
# EPAC1 antag = qHTS for Antagonist of cAMP-regulated guanine nucleotide exchange factor 3 (EPAC1): primary screen. Rap guanine nucleotide exchange factor 3 (Homo sapiens), O95398. Potency, µM (doses to about 115 µM), for inactives: at the highest dose activity change, negative = inhibition, usual class: inhibitors. EPAC1 GEF assay, Rap1b-BODIPY-GDP exchange fluorescence. actives 0.14% (n = 360,000). AID 720709, 2013;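 further: plate controls were vehicle for no effect and positive control for full effect; nearly all actives have a fitted effect of over 50% in size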
# EPAC2 antag = qHTS for Antagonist of cAMP-regulated guanine nucleotide exchange factor 2 (EPAC2): primary screen | actives 0.18% (n = 360,000) | EPAC2 GEF exchange of Rap1B-BODIPY-GDP, fluorescence | Potency, µM (doses to about 114 µM), without a hit: at the highest dose activity, negative = inhibition, actives largely listed as inhibitors | Rap guanine nucleotide exchange factor 4 (Homo sapiens), Q8WZA2; further: on the % scale 0 is the no-effect control and ±100 the full control effect; nearly all actives have a fitted effect of over 45% in size
# Target sequence (Q8WZA2 whole entry, looked up): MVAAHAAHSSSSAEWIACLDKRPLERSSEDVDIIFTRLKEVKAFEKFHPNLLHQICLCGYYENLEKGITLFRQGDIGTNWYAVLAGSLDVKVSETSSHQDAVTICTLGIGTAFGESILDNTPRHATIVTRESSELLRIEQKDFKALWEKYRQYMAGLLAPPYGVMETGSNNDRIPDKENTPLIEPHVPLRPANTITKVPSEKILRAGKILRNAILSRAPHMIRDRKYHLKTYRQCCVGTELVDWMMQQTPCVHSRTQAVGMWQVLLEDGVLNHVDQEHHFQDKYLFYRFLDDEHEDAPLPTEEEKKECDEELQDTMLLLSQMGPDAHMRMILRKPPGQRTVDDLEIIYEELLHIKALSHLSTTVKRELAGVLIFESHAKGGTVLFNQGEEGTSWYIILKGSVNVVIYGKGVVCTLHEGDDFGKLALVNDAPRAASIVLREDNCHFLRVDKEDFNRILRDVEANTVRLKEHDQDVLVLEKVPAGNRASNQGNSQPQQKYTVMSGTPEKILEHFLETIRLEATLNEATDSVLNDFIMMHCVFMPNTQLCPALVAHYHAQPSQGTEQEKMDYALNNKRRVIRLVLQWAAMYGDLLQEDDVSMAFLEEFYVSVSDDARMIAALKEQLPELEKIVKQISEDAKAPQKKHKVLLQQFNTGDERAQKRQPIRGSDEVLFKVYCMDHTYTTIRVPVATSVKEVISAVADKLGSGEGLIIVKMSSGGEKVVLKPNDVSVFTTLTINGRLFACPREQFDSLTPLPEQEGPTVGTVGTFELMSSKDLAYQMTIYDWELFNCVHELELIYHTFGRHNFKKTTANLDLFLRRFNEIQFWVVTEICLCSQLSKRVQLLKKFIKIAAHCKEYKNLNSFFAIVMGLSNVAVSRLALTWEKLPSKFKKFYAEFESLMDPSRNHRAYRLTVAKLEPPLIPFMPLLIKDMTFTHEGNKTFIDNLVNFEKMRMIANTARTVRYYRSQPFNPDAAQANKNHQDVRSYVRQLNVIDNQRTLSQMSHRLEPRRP
# USP1-UAF1 inh = Inhibitors of USP1/UAF1: Primary Screen; recombinant USP1/UAF1, Ub-Rhodamine cleavage fluorescence; Potency, µM (series often up to 57.1 µM), without a hit: at the highest dose activity change, negative = inhibition, hits mostly inhibitors; AID 743255, 2014; actives 0.23% (n = 390,000); further: on the % scale 0 is the no-effect control and ±100 the full control effect; nearly all actives have a fitted effect of over 60% in size
#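 In this screen, compounds sit with the deubiquitinase complex (1nM) for 15 min at room temperature before Ub-Rho is added at 150nM final. Fluorescence rise is then followed for 6 reads every 60 seconds.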
# EPAC2 agonist = qHTS for Agonist of cAMP-regulated guanine nucleotide exchange factor 4 (EPAC2): primary screen; Potency, µM (series often up to 154 µM), without a hit: top-dose activation, usual class: activators; actives 0.079% (n = 360,000); EPAC2 activation, biochemical qHTS; response scale: 100% = 6.5 mM cAMP response; Rap guanine nucleotide exchange factor 4 (Homo sapiens), Q8WZA2; further: nearly all actives have a fitted effect of over 50% in size
#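 Readout is BODIPY fluorescence (480 nm excitation, 540 nm emission), which falls as labeled GDP is exchanged off Rap1B. EPAC2 at 100 nM acted on 250 nM RAP1B-BODIPY-GDP with 50 uM GDP present.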
# EPAC1 agonist = qHTS for Agonist of cAMP-regulated guanine nucleotide exchange factor 3 (EPAC1): primary screen; Rap guanine nucleotide exchange factor 3 (Homo sapiens), O95398; EPAC1 agonist qHTS, biochemical assay; response scale: 100% = response to 6.5 mM cAMP; Potency, µM (doses to about 154 µM), for inactives: at the top dose activation, actives largely listed as activators; actives 0.073% (n = 360,000); AID 720707, 2013; further: nearly all actives have a fitted effect of over 60% in size
#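 Compounds were pinned as a concentration titration into mixtures of EPAC1 (100 nM), BODIPY-GDP-loaded Rap1B (250 nM) and GDP (50 uM). After 5 min at room temperature, fluorescence was followed for 30 min; activity was scaled to 6.5 mM cAMP.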
# 12-LOX inh = Primary qHTS assay for inhibitors of human arachidonate 12S-lipoxygenase (ALOX12): Round 2. Polyunsaturated fatty acid lipoxygenase ALOX12 (Homo sapiens), P18054. AID 1671190, 2021. actives 1.1% (n = 580,000). Potency, µM (doses to about 108 µM), for the others: at the top dose activity change, negative = inhibition, most hits filed as inhibitors. purified 12hLO, xylenol orange hydroperoxide absorbance; further: on the % scale 0 is the no-effect control and ±100 the full control effect
#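 Hydroperoxide product was detected by ferrous iron/xylenol orange as the 573 to 405 nm absorbance ratio. Arachidonic acid at 40 uM (final) was turned over for 30 min at room temperature by 150 nM human 12hLO, pH 7.0 Hepes buffer, after 15 min compound preincubation.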
# * hit, by the source's call; ? = inconclusive; . = not tested or not shown; [ ] = remark or other dose. Shown are actives, neighbours in structure and some others; about 1.3% of the full set was active somewhere. The call rests on the fitted dose curve; in most records, active means well fitted curve in the direction sought with a large enough effect; inconclusive means small, poorly fitted or top-dose-only effect, or another doubt; inactive means no such curve, though single readings can be large; an effect the other way counts as inactive or inconclusive. Potency means the concentration at half of the fitted maximal effect.
SMILES,EPAC1 antag,EPAC2 antag,USP1-UAF1 inh,EPAC2 agonist,EPAC1 agonist,12-LOX inh
COCOC1CCC2C3CCC4=CC(=O)CCC4=C3C=CC12C (configuration not stated),-6%,-7%,-19%,-5%,4%,25µM*
CC(C)CN1CCN(c2ccc(Cl)nn2)C(=O)C1,.,.,.,.,.,40%[176 µM]
O=C1NC(=O)C(Sc2ccccc2[N+](=O)[O-])C(=O)N1,26%,11%,?,3%,4%,10µM*
Cc1cccc(OCC(=O)N2[C@H]3CC[C@@H]2c2cnc(C)nc2C3)c1,.,.,.,.,.,33%
O=C(Nc1cccc(C(F)(F)F)c1)OC[C@H]1C[C@@H]2CCN1C[C@@H]2c1cc(C2CCCC2)nc(-c2ccncc2)n1,.,.,.,.,.,50µM*
C1CC2NCCC3NCCC(N1)N32 (configuration not stated),-5%,29%,-17%,8%,4%,1%
C[C@H]1COC2=C1C(=O)C(=O)c1c2ccc2c1CCCC2(C)C,45µM*,7%,32µM*,1%,-43%,?
COc1cc(O)c(C(=O)O)c(-c2cc(O)c(O)cc2C)c1,-5%,-2%,-20%,0%,-6%,3.2µM*
COc1ccc(N2C(=O)NC(=O)/C(=C/c3cccc(OC(=O)c4cccs4)c3)C2=O)cc1Cl,-10%,25%,-16%,-5%,-8%,35µM*
CCCCc1cn(C[C@H]2CC3CCN2C[C@@H]3C(=O)NCc2ccco2)nn1 (some centres not stated),.,.,.,.,.,9%[176 µM]
CN1CC[C@@]2(C)c3cc(O)ccc3N(C)C2O1 (some centres not stated),?,-25%,.,29%,-2%,.
CCN(CC)C(=O)c1ccc(NC(=O)c2cccc(C(F)(F)F)c2)cc1,-6%,-6%,-3%,6%,-2%,0%
Cc1ccc2c(c1)=NC(=O)/C(=C/c1c(O)[nH]c(=O)[nH]c1=O)C=2,-1%,-1%,-17%,0%,-5%,?
Cc1ccc(C(=O)N2[C@H]3CC[C@@H]2c2cnc(-c4ccc(F)cc4)nc2C3)cn1,.,.,.,.,.,40µM*
C[N+]12CCC(CC1)C(C(O)(c1ccccc1)c1cccs1)C2 (configuration not stated),14%,10%,-9%,2%,-4%,45µM*
CC1CCN(C[C@H]2CN3CC[C@H]2C[C@@H]3CNC(=O)Nc2ccsc2)CC1,.,.,.,.,.,76%[176 µM]
Cc1ccc(N2C(=O)NC(=O)/C(=C/c3ccc(OC(=O)c4cccs4)cc3)C2=O)cc1,2%,8%,-18%,-20%,-4%,45µM*
Oc1c(Br)c(Br)c(Br)c(Br)c1Br,71µM*,20µM*,?,-6%,-14%,.
COc1cc2c(cc1OCC1CC1)NC(=O)C21CCN(C(=O)c2cccnc2)CC1,.,.,.,.,.,-3%[176 µM]
COc1cc(NC(=O)OC[C@H]2C[C@@H]3CCN2C[C@@H]3c2cc(-c3ccc(N(C)C)cc3)nc(C)n2)cc(OC)c1,.,.,.,.,.,45µM*
Cn1cccc1CN1CCC2(CN[S+](=O)([O-])c3cccnc3O2)C1 (configuration not stated),.,.,.,.,.,-3%[6.33 µM]
Cc1nn(CCC#N)c2c1P(=S)(N1CCCC1)OC(c1ccc(F)cc1)=N2 (configuration not stated),10%,-13%,-10%,16%,0%,22µM*
Cc1cc(C)n(CCC(=O)N2[C@H]3CC[C@@H]2c2cnc(-c4ccc(F)cc4)nc2C3)n1,.,.,.,.,.,19%
